± gives the standard deviation.
Test system: Streptococcus suis P1/7
Assay: percent growth relative to DMSO control; higher = less growth inhibition
Settings: 10 µM; incubation time 18 h
Description: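 CLSI broth microdilution: 5x10^4 CFU of Streptococcus suis (strain P1/7 or HE06) incubated with 10 µM Pathogen Box compound in cation-adjusted Mueller Hinton broth, 37 °C, 5% CO2, 18 h. Growth read as OD600 and expressed as percent of the DMSO-treated control (100%); mean ± SD of three independent experiments.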

SMILES | percent growth [%]
COc1cc(NC(=O)Cc2nn(C)c(=O)c3ccccc23)ccc1Cl | 108 ± 46
C[C@H](C(N)=O)N1CCCC[C@@H]1c1ccc(OCc2cccc(F)c2)cc1 | 89.7 ± 15
CO[C@@H](C(=O)N1Cc2[nH]nc(NC(=O)c3ccc(N4CCN(C)CC4)cc3)c2C1)c1ccccc1 | 86.3 ± 15
Nc1ncnc2c1c(-c1cnc3ccccc3c1)nn2CC1CCNCC1 | 102 ± 20
CCOc1ccc2cc(-c3nn(CC4CCN(C)CC4)c4ncnc(N)c34)ccc2c1 | 99.3 ± 11
COc1cccc(-n2nnnc2S(=O)(=O)Cc2ccccc2)c1 | 64.7 ± 47
CC(C)(C)n1nc(-c2ccccc2)c2c(N)ncnc21 | 84.5 ± 20
Cc1ccc2[nH]c3c(NCCN(C)C)ncnc3c2c1 | 172 ± 110
O=C(C1CCN(c2nnnn2-c2ccccc2)CC1)N1CCc2ccccc2C1 | 62.4 ± 21
CC(=O)NC[C@H]1CN(c2ccc(N3CCSCC3)c(F)c2)C(=O)O1 | 2.2 ± 3.8
CCn1cnc2c(Nc3cc(F)cc(F)c3)nc(C#N)nc21 | 75.3 ± 24
O=C(C1CCCCC1)N1CC(=O)N2CCc3ccccc3C2C1 (stereo not given) | 102 ± 18
O=C1COCc2ccc(Br)cc2N1Cc1ccc(C(F)(F)F)cc1 | 75.4 ± 7.3
Cc1cnc(N2CCN[C@@H](Cc3ccccc3)C2)nc1Oc1ccc(-n2ccnc2)cc1 | 109 ± 29
C[C@H](C(N)=O)N1CCCC[C@H]1c1ccc(OCc2cccc(F)c2)cc1 | 63.4 ± 26
Cc1nn2c(O)c3c(nc2c1-c1ccc(F)cc1)CCCC3 | 45.5 ± 21
O=C(Nc1ccc(F)c(-c2nc3cc(-c4ccccc4)cnc3[nH]2)c1)N1CCCC1 | 83.7 ± 5.5
O=C(OCc1ccccc1)N1CCC(c2cc(-c3ccncc3)c(-c3ccc(F)cc3)[nH]2)CC1 | 92 ± 13
Cc1nc(-c2ccccn2)nc(N(C)CCc2ccccc2)c1Cl | -0.0636 ± 0.11
O[C@@H](c1cc(C(F)(F)F)nc2c(C(F)(F)F)cccc12)[C@H]1CCCCN1 | 97.7 ± 18

SMILES | percent growth [%]
CC(C)=CCC/C(C)=C\CNCCNC1C2CC3CC(C2)CC1C3 (stereo not given) | -0.0282 ± 0.049
O=C(Nc1ccc2c(c1)B(O)OC2)c1ccccc1C(F)(F)F | 88 ± 14
O=[N+]([O-])c1cn2c(n1)OC[C@@H](OCc1ccc(OC(F)(F)F)cc1)C2 | 90 ± 13
COc1ccc(N(CCc2cccc(C)n2)C(C)=O)cc1 | 62.6 ± 12
COCC(C)NC(=O)CSc1ncnc2sc(-c3ccccc3)cc12 (stereo not given) | 84.8 ± 13
Nc1nccc2ccc(-c3ccc4nccn4c3)cc12 | 61.4 ± 20
CS(=O)(=O)c1cccc(-c2cnc3[nH]cc(-c4ccc(CCC(=O)O)cc4)c3c2)c1 | 52.9 ± 34
CNC(=O)c1cc(S(=O)(=O)N2CCN(c3ccccn3)CC2)cs1 | 129 ± 58
Cc1cc(Nc2ccc(C(F)(F)F)cc2)n2ccnc2n1 | 97.6 ± 41
N#Cc1nc(-c2ccccc2)oc1S(=O)(=O)c1ccc(Cl)cc1 | 85.2 ± 19
N=C(N)Nc1ccc(-c2ccc(-c3ccc(NC(=N)N)cc3Cl)o2)c(Cl)c1 | 23.2 ± 34
C[C@H](c1ccc2c(c1)CCCC2)N(C)c1ncc2c(N)nc(N)nc2n1 | 76.6 ± 18
FC(F)(F)c1cc(NCCc2ccccc2)nc(-c2ccccn2)n1 | 9.89 ± 17
CC1(COc2ccc(N3CCC(Oc4ccc(OC(F)(F)F)cc4)CC3)cc2)Cn2cc([N+](=O)[O-])nc2O1 (stereo not given) | 114 ± 61
Cc1cc(OCC(=O)Nc2ccc(C(C)C)cc2)n(C)c(=O)c1C#N | 79 ± 12
CN1CCCC1CCO[C@](C)(c1ccccc1)c1ccc(Cl)cc1 (stereo not given in full) | 78.1 ± 43
Cn1ncc2c(N3CCOCC3)nc(NCCc3c[nH]c4ccccc34)nc21 | 78.8 ± 17
CC(C)(C)n1nc(Cc2cccc3ccccc23)c2c(N)ncnc21 | 87.7 ± 16
CCOC(=O)c1cc(-c2csc(Nc3c(C)cc(C)cc3C)n2)on1 | 108 ± 60
O=C(c1ccco1)N(CCCn1ccnc1)c1nc2c(Cl)cccc2s1 | 34.1 ± 59

Source: the supplement of paper PMC7866885, “A novel bicyclic 2,4-diaminopyrimidine inhibitor of Streptococcus suis dihydrofolate reductase” (PeerJ, 2021)
